Results as given in PubChem BioAssay (NCI).
About 83,000 compounds went through this panel and 20% of them were active in at least one assay; those are over-represented in the sample as a whole.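 Step 1: grow cells in 96-well plates. Step 2: add test compound at a single concentration. Step 3: incubate 48 h. Step 4: record percent growth.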 Calls of active or inactive are those of the source. Rule for the calls: active = growth percent below 10; inactive = the rest.

How the values were obtained:
Experiment in all cases: NCI-60 one-dose screen, 48 h (100 = growth as untreated, 0 = no growth, -100 = all killed)
SK-MEL-2 melanoma = conditions: 10 µM unless noted
EKVX NSCLC = conditions: 10 µM unless noted
SN12C renal = conditions: 10 µM unless noted
UO-31 renal = conditions: 10 µM unless noted
TK-10 renal = conditions: 10 µM unless noted
ACHN renal = conditions: 10 µM unless noted
CAKI-1 renal = conditions: 10 µM unless noted
A498 renal = conditions: 10 µM unless noted
CCRF-CEM leukemia = conditions: 10 µM unless noted
MOLT-4 leukemia = conditions: 10 µM unless noted
SR leukemia = conditions: 10 µM unless noted
OVCAR-8 ovarian = conditions: 10 µM unless noted
OVCAR-5 ovarian = conditions: 10 µM unless noted
OVCAR-4 ovarian = conditions: 10 µM
SK-OV-3 ovarian = conditions: 10 µM unless noted
IGROV1 ovarian = conditions: 10 µM unless noted
OVCAR-3 ovarian = conditions: 10 µM unless noted
HS 578T breast = conditions: 10 µM unless noted
NCI/ADR-RES ovarian = conditions: 10 µM unless noted
RPMI-8226 leukemia = conditions: 10 µM unless noted

Measured: growth

O=C(NCc1ccc(Cn2c(=O)sn(-c3ccccc3)c2=O)cc1)OCc1ccc2c(Br)cc(Br)c(O)c2n1
inactive: SK-OV-3 ovarian 55.2%
active: SK-MEL-2 melanoma -52.4% | EKVX NSCLC -92.3% | SN12C renal -61.4% | UO-31 renal -100% | TK-10 renal -90.5% | ACHN renal -100% | CAKI-1 renal -74.9% | A498 renal -41.6% | CCRF-CEM leukemia 4.61% | MOLT-4 leukemia 2% | SR leukemia 4.62% | OVCAR-8 ovarian 0.865% | OVCAR-5 ovarian -62.7% | OVCAR-4 ovarian -52.9% | IGROV1 ovarian -80.4% | OVCAR-3 ovarian -90.9% | HS 578T breast -1.98% | NCI/ADR-RES ovarian -1.25%

CCNC(=O)N1CCc2c(Cl)c3c(c(OC)c2[C@@H]1[C@H]1OCc2c1ccc(OC)c2OC)OCCO3
active: A498 renal -20.6% | OVCAR-3 ovarian -5.71% | NCI/ADR-RES ovarian 1.11%
inactive: SK-MEL-2 melanoma 22.8% | EKVX NSCLC 48.7% | SN12C renal 38.1% | UO-31 renal 34.2% | TK-10 renal 47.7% | ACHN renal 31.5% | CAKI-1 renal 24.3% | CCRF-CEM leukemia 12.3% | SR leukemia 18.3% | RPMI-8226 leukemia 17.3% | OVCAR-8 ovarian 30.7% | OVCAR-5 ovarian 38.1% | OVCAR-4 ovarian 57.6% | IGROV1 ovarian 29.1% | HS 578T breast 14.5%

Cc1cccc(/C=C2\N=C(c3ccccc3)N(c3ccc(S(N)(=O)=O)cc3)C2=O)c1
inactive: SK-MEL-2 melanoma 102% | EKVX NSCLC 92.1% | SN12C renal 91.8% | UO-31 renal 99.9% | TK-10 renal 98.5% | ACHN renal 86.5% | CAKI-1 renal 86.2% | A498 renal 101% | CCRF-CEM leukemia 99.9% | SR leukemia 69.6% | RPMI-8226 leukemia 99.3% | OVCAR-8 ovarian 73% | OVCAR-5 ovarian 99.1% | OVCAR-4 ovarian 77.1% | SK-OV-3 ovarian 98.8% | IGROV1 ovarian 96.2% | OVCAR-3 ovarian 102% | HS 578T breast 76.1% | NCI/ADR-RES ovarian 88.7%

COC(=O)c1c(C)[nH]c(/C=C2\N=C(c3ccc[nH]3)C=C2OC)c1C
active: SK-MEL-2 melanoma -72.8% | EKVX NSCLC -31.8% | UO-31 renal -72.6% | TK-10 renal 0.549% | ACHN renal -69.1% | CAKI-1 renal -25% | A498 renal 0.235% | SR leukemia 4.93% | RPMI-8226 leukemia -16.1% | OVCAR-8 ovarian -7.15% | OVCAR-5 ovarian 0.695% | OVCAR-4 ovarian -67.2% | IGROV1 ovarian -8.84% | OVCAR-3 ovarian -40.6% | HS 578T breast -27.4%
inactive: SN12C renal 16.9% | CCRF-CEM leukemia 15.2% | SK-OV-3 ovarian 48.4% | NCI/ADR-RES ovarian 13.3%

O=c1cc(-c2ccccc2)oc2cc(OCc3cn(Cc4ccc(F)cc4)nn3)cc(O)c12
active: SK-MEL-2 melanoma -39.8% [100 µM] | TK-10 renal 0.593% [100 µM] | ACHN renal 5.21% [100 µM] | HS 578T breast 9.08% [100 µM]
inactive: EKVX NSCLC 60.1% [100 µM] | SN12C renal 58.1% [100 µM] | UO-31 renal 67% [100 µM] | CAKI-1 renal 58.7% [100 µM] | A498 renal 63.1% [100 µM] | CCRF-CEM leukemia 109% [100 µM] | MOLT-4 leukemia 95.5% [100 µM] | SR leukemia 96.8% [100 µM] | OVCAR-8 ovarian 20.4% [100 µM] | OVCAR-5 ovarian 83.7% [100 µM] | SK-OV-3 ovarian 20.6% [100 µM] | IGROV1 ovarian 31.2% [100 µM] | OVCAR-3 ovarian 61.7% [100 µM] | NCI/ADR-RES ovarian 43.2% [100 µM]

CSc1nc(N)c(N=Nc2ccc(S(=O)(=O)Nc3nnc(C)s3)cc2)c(=O)[nH]1
inactive: SK-MEL-2 melanoma 113% | EKVX NSCLC 155% | SN12C renal 92.1% | UO-31 renal 76.9% | TK-10 renal 108% | ACHN renal 102% | CAKI-1 renal 139% | A498 renal 97.7% | CCRF-CEM leukemia 128% | MOLT-4 leukemia 106% | SR leukemia 110% | OVCAR-8 ovarian 103% | OVCAR-5 ovarian 113% | SK-OV-3 ovarian 96.9% | IGROV1 ovarian 126% | OVCAR-3 ovarian 106% | HS 578T breast 89.4% | NCI/ADR-RES ovarian 113%

CC(=O)n1cc(C=O)c2ccccc21
inactive: SK-MEL-2 melanoma 97.9% | EKVX NSCLC 109% | SN12C renal 97.7% | UO-31 renal 72% | TK-10 renal 100% | ACHN renal 106% | CAKI-1 renal 100% | A498 renal 113% | CCRF-CEM leukemia 80.9% | MOLT-4 leukemia 91% | SR leukemia 97.3% | OVCAR-8 ovarian 86.7% | OVCAR-5 ovarian 104% | SK-OV-3 ovarian 116% | IGROV1 ovarian 112% | OVCAR-3 ovarian 104% | HS 578T breast 104% | NCI/ADR-RES ovarian 96.4%

COc1cc2c(c(OC)c1)C1c3cc(OC)ccc3NC(=O)N1CC2 (stereo not drawn)
inactive: SK-MEL-2 melanoma 45.5% | EKVX NSCLC 91.9% | SN12C renal 88.5% | UO-31 renal 78.5% | TK-10 renal 82.5% | ACHN renal 100% | CAKI-1 renal 77.8% | A498 renal 74.7% | CCRF-CEM leukemia 88.2% | SR leukemia 24% | RPMI-8226 leukemia 81.9% | OVCAR-8 ovarian 95.1% | OVCAR-5 ovarian 93.7% | OVCAR-4 ovarian 96.2% | SK-OV-3 ovarian 93.1% | IGROV1 ovarian 80.2% | OVCAR-3 ovarian 81.9% | HS 578T breast 90.2% | NCI/ADR-RES ovarian 51.5%

CCOC(=O)c1sc2nc(-c3cc(OC)c(OC)c(OC)c3)nc(N3CCOCC3)c2c1C
active: A498 renal -0.941% | RPMI-8226 leukemia 9.94%
inactive: SK-MEL-2 melanoma 28.1% | EKVX NSCLC 39.5% | SN12C renal 36% | UO-31 renal 22.4% | TK-10 renal 48.3% | ACHN renal 33.6% | CAKI-1 renal 31.6% | CCRF-CEM leukemia 17.1% | SR leukemia 41.8% | OVCAR-8 ovarian 44.1% | OVCAR-5 ovarian 74% | OVCAR-4 ovarian 19.7% | SK-OV-3 ovarian 56.1% | IGROV1 ovarian 50.5% | OVCAR-3 ovarian 15.5% | NCI/ADR-RES ovarian 53.9%

N#Cc1ccc(-c2ccc(COc3ccc(CC4SC(=O)NC4=O)cc3)cc2)cc1 (stereo not drawn)
inactive: SK-MEL-2 melanoma 56.9% | EKVX NSCLC 48% | SN12C renal 74.4% | UO-31 renal 48.1% | TK-10 renal 85.9% | ACHN renal 52.4% | CAKI-1 renal 48.1% | A498 renal 99.7% | CCRF-CEM leukemia 61.5% | MOLT-4 leukemia 37.8% | SR leukemia 45.1% | OVCAR-8 ovarian 58.3% | OVCAR-5 ovarian 96.2% | OVCAR-4 ovarian 40.8% | SK-OV-3 ovarian 69.9% | IGROV1 ovarian 68.4% | HS 578T breast 72.5% | NCI/ADR-RES ovarian 37.8%

Cc1ccc(C2=C/C(=C/c3ccc(Br)cc3)C(=O)N2CCc2ccc(S(N)(=O)=O)cc2)cc1
inactive: SK-MEL-2 melanoma 98.6% | EKVX NSCLC 92.8% | SN12C renal 95.9% | UO-31 renal 61.8% | TK-10 renal 110% | ACHN renal 97.7% | CAKI-1 renal 65% | A498 renal 78.5% | CCRF-CEM leukemia 104% | MOLT-4 leukemia 82.1% | SR leukemia 87.2% | OVCAR-8 ovarian 95.7% | OVCAR-5 ovarian 97.2% | OVCAR-4 ovarian 91.5% | IGROV1 ovarian 85.5% | OVCAR-3 ovarian 104% | HS 578T breast 93.4% | NCI/ADR-RES ovarian 89.1%

N#C/C(C(=O)c1ccccc1)=C1/C(=O)Nc2ccc(Br)cc21
inactive: SK-MEL-2 melanoma 113% | EKVX NSCLC 87.5% | SN12C renal 91.8% | UO-31 renal 67.2% | TK-10 renal 142% | ACHN renal 88.7% | CAKI-1 renal 84% | A498 renal 96.8% | CCRF-CEM leukemia 110% | SR leukemia 101% | OVCAR-8 ovarian 99.5% | OVCAR-5 ovarian 107% | SK-OV-3 ovarian 85.7% | IGROV1 ovarian 90.9% | OVCAR-3 ovarian 107% | HS 578T breast 92.5% | NCI/ADR-RES ovarian 98.8%

COc1ccc(-c2c(C)nn3c(NCCN4CCOCC4)cc(C)nc23)cc1OC
inactive: SK-MEL-2 melanoma 104% | EKVX NSCLC 83.9% | SN12C renal 100% | UO-31 renal 104% | TK-10 renal 102% | ACHN renal 106% | CAKI-1 renal 75.2% | A498 renal 78% | CCRF-CEM leukemia 97.6% | MOLT-4 leukemia 90.2% | SR leukemia 79.8% | OVCAR-8 ovarian 103% | OVCAR-5 ovarian 94.3% | SK-OV-3 ovarian 101% | IGROV1 ovarian 117% | OVCAR-3 ovarian 103% | HS 578T breast 79% | NCI/ADR-RES ovarian 99.8%

COc1ccc2c3ccnc(C(F)(F)F)c3n(CCCCN)c2c1
inactive: SK-MEL-2 melanoma 55.3% | EKVX NSCLC 45.7% | SN12C renal 51.6% | UO-31 renal 13.4% | TK-10 renal 61.3% | ACHN renal 26.8% | CAKI-1 renal 29.6% | A498 renal 17% | CCRF-CEM leukemia 72.7% | SR leukemia 26.9% | OVCAR-8 ovarian 46.1% | OVCAR-5 ovarian 54.8% | OVCAR-4 ovarian 74.6% | SK-OV-3 ovarian 53.3% | OVCAR-3 ovarian 47.3% | HS 578T breast 44.9% | NCI/ADR-RES ovarian 64.9%

CC(C)C1=NOC(=O)C1=Cc1cn(-c2ccco2)nc1-c1ccccc1
inactive: SK-MEL-2 melanoma 113% | EKVX NSCLC 99.6% | SN12C renal 87.4% | UO-31 renal 71.5% | TK-10 renal 110% | ACHN renal 92.3% | CAKI-1 renal 73.8% | A498 renal 98.6% | CCRF-CEM leukemia 32.9% | OVCAR-8 ovarian 80.5% | OVCAR-5 ovarian 114% | OVCAR-4 ovarian 94.6% | SK-OV-3 ovarian 102% | IGROV1 ovarian 90.2% | OVCAR-3 ovarian 90.6% | HS 578T breast 96.1% | NCI/ADR-RES ovarian 98%
active: SR leukemia -2.02% | RPMI-8226 leukemia 6.57%
